Drawing on PubChem BioAssay, this text covers z-score and composite z-score for 10 compounds.

Each structure is given as a SMILES string. Active and inactive are the calls of the source. Unless noted, how the calls were made is not given here.

Assay [1] is described as follows: HepG2 liver cancer cell viability effects, profiling panel, resazurin fluorescence, 24 h, PK04 Diversity Set (AID 1172). Conditions: higher = more signal. A general note: The colour change of resazurin is a common sign of viable cells or microbes.
The nature of assay [2]: basal S. cerevisiae growth modulation, no modifier, primary screen, OD600, strain BY4716, 24 h, basal condition (AID 1173). Conditions: OD600, 24 h, higher = more signal, called active from +8 up or from −8 down.
The nature of assay [3]: MM1S myeloma cell viability, profiling panel, resazurin fluorescence, basal, 24 h, PK04 Diversity Set (AID 1174).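 Further: MM1S multiple myeloma cell line.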 Conditions: higher = more signal, called active from +8 up or from −8 down.
Assay [4] deals with Dihydroorotate dehydrogenase (quinone), mitochondrial (Plasmodium falciparum (isolate 3D7)) (UniProt Q08210). As to the kind of experiment: PfDHODH enzyme inhibitors, primary screen, biochemical, C-terminal His tag, absorbance 600 nm (AID 1175).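 Further: recombinant parasite enzyme with a five histidine tag at its C terminus.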 Conditions: DCIP absorbance 600 nm, higher = more signal, called active from +8 up or from −8 down.
Assay [5] is described as follows: P. aeruginosa biofilm formation inhibitors, primary screen, strain PAO1, LB-PBS medium, absorbance 600 nm (AID 1176). Conditions: P. aeruginosa PAO1 growth/biofilm, A600, 12 h; higher = more signal.
Assay [6] can be described thus: S. cerevisiae RM11-1a growth modifiers, primary screen, strain RM11-1a, OD600, basal, 24 h (AID 1177).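 Further: cultures grown under basal conditions with no added stressor.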 Conditions: OD600, 24 h, higher = more signal, called active from +8 up or from −8 down.
Assay [7] is described as follows: E. coli acrAB mutant growth effects, primary screen, E. coli filamentation inducers, strain DRC39, OD650, 24 h (AID 1178).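 Further: growth measured as culture turbidity by optical density at 650 nm.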 Conditions: higher = more signal, called active from +8 up or from −8 down.
Assay [8] can be described thus: E. coli acrAB mutant growth effects, primary screen, E. coli filamentation inducers, strain DRC39, OD650, 48 h (AID 1179).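 Further: screen aims at cell division blockers that make cells filament.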 Conditions: E. coli DRC39 delta-acrAB growth, higher = more signal, called active from +8 up or from −8 down.
The nature of assay [9]: RPMI8226 myeloma cell viability, profiling panel, resazurin fluorescence, basal, 24 h, PK04 Diversity Set (AID 1180).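 Further: RPMI8826 multiple myeloma cell line at 5000 cells per well.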 Conditions: higher = more signal.
For assay [10], the target named is E3 ubiquitin-protein ligase XIAP (Homo sapiens) (UniProt P98170). As to the kind of experiment: XIAP binders, primary screen, biophysical, small-molecule microarray, fluorescence 635 nm (AID 1181).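 Further: score merges 667 nm emission and signal to noise over triplicate slides.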 Conditions: small-molecule microarray binding, higher = more signal.
The subject of assay [11] is XIP peptide (Xip251-270) binding. As to the kind of experiment: small-molecule binders of XIP peptide, primary screen, biochemical, small-molecule microarray, fluorescence 635/667 nm, 0.1 µg/mL protein (AID 1182). Conditions: fluorescent protein binding, 635 nm, higher = more signal, called active from +8 up or from −8 down.
Assay [12] has as its system XIP peptide (Xip251-270). As to the kind of experiment: small-molecule binders of XIP peptide, primary screen, biochemical, small-molecule microarray, fluorescence 635/667 nm, 0.5 µg/mL protein (AID 1183). Conditions: small-molecule microarray binding, fluorescence 635 nm; higher = more signal.
A short description of assay [13]: Plasmodium falciparum growth inhibition, primary screen, strain 3D7, DAPI fluorescence, 100 nL (AID 1184).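 Further: parasites grown inside human red blood cells in medium with human serum.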 Conditions: P. falciparum 3D7 growth, 3 d, higher = more signal.
In assay [14] the target is Homeobox protein Hox-A13 (Mus musculus) (UniProt Q62424). As to the kind of experiment: inhibitors of HoxA13-DNA binding, primary screen, biochemical, fluorescence polarization, labeled oligonucleotide (AID 1185). Conditions: 15 min, higher = more signal, called active from +8 up or from −8 down. In general terms: In fluorescence polarisation assays a small probe gives low polarisation when free and higher when bound to something large.

Assay [15] is described as follows: inhibitors of hydroxyurea-induced Chk1 phosphorylation, primary screen, imaging, HeLa, phospho-Chk1 antibody, percent positive cells (AID 1186). Conditions: hydroxyurea-induced phospho-Chk1 immunofluorescence imaging, higher = more signal.
Assay [16] is described as follows: inhibitors of hydroxyurea-induced Chk1 phosphorylation, primary screen, imaging, HeLa, phospho-Chk1 nuclear intensity (AID 1187). Conditions: hydroxyurea-induced phospho-Chk1 immunofluorescence imaging, higher = more signal.

E3 ubiquitin-protein ligase XIAP (Homo sapiens), sequence (P98170 whole entry, looked up): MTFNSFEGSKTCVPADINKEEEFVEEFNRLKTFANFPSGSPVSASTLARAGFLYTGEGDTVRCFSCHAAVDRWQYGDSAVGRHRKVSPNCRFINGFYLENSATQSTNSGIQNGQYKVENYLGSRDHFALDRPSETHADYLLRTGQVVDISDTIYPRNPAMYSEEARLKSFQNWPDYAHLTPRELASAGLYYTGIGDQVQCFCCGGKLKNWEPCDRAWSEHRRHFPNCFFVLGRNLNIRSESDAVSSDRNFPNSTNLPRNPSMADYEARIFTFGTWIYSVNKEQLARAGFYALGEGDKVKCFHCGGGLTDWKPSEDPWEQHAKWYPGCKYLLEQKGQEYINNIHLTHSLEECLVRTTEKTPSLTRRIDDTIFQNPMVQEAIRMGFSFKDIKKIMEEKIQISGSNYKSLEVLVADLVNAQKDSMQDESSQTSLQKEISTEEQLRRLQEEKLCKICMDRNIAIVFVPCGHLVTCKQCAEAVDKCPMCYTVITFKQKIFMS
Homeobox protein Hox-A13 (Mus musculus), sequence (Q62424 whole entry, looked up): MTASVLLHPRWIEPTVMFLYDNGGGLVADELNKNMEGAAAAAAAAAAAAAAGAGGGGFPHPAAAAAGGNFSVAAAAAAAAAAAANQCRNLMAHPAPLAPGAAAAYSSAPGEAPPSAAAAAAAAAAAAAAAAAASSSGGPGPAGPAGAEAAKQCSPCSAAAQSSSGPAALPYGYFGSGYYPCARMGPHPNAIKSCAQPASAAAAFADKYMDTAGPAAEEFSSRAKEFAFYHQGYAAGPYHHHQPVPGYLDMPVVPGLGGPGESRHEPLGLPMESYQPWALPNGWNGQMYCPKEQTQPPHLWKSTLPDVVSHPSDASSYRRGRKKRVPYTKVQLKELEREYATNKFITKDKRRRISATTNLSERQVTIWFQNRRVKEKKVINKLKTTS
Dihydroorotate dehydrogenase (quinone), mitochondrial (Plasmodium falciparum (isolate 3D7)), sequence (Q08210 whole entry, looked up): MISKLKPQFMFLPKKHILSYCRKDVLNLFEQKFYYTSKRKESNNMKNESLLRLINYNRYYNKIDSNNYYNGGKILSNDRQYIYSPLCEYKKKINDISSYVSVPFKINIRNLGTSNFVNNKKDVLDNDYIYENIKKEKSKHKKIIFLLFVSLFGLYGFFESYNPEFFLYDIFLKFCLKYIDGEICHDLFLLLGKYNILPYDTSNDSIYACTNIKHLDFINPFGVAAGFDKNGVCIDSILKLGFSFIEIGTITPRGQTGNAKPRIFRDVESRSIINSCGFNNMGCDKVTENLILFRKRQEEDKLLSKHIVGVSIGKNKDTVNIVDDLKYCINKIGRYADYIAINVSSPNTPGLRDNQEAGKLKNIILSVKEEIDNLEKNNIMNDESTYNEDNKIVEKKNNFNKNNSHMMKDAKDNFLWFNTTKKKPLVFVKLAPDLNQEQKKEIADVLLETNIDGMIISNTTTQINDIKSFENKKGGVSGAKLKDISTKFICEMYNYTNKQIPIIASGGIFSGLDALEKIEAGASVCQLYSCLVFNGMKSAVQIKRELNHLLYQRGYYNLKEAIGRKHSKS

As to `CCCCN1CC=CC23O[C@@H]4/C=C\CCCOC(=O)C4[C@H]2C(=O)N(CCO)[C@@H]3C1=O` (stereo not given in full), the z-score is -1.03 in assay [1]; 0.291 (inactive) in assay [2]; 0.294 (inactive) in assay [3]; -0.221 (inactive) in [5]; 0.507 (inactive) in [6]; -0.088 (inactive) in assay [7]. In addition, the z-score was -0.389 (inactive) in assay [8]; 0.0725 in [9]; -1.09 in assay [13]; -5.46 (inactive) in assay [14]; -0.302 (inactive) in assay [15]; 0.214 (inactive) in [16]. Also, the composite z-score is 0.538 (inactive) in assay [4], 0.0537 in assay [10], 0.51 (inactive) in assay [11] and 0.157 in assay [12].
Turning to `COc1cccc(C)c1NC(=O)O[C@H]1[C@H](OC(=O)Nc2ccccc2-c2ccccc2)[C@H](OC(=O)Nc2ccccc2-c2ccccc2)[C@@H](OC)O[C@@H]1CO`, the z-score in assay [1] is -0.589; in [2] it was -0.342 (inactive); in assay [3] it was -1.13 (inactive); in [5], 1.11 (inactive); in assay [6] it was 1.25 (inactive); in [7], -0.469 (inactive). Further, the z-score in [8] is 0.0517 (inactive); in assay [9], -0.575; in assay [13], -2.51; in assay [14], -1.28 (inactive); in assay [15] it was -0.8 (inactive); in [16] it was -1.12 (inactive). Moreover, the composite z-score in assay [4] was -0.0569 (inactive); in [10], 0.248; in assay [11] it was 0.201 (inactive); in [12], 0.729.
For `C=C(COC)/C(=C/C[C@H](OC(=O)c1ccncc1)c1ccc(CO)o1)c1cnc2ccccc2c1`, the z-score in assay [1] is -0.338; in assay [2], 0.107 (inactive); in [3], -0.117 (inactive); in assay [5], 0.449 (inactive); in [6], 0.158 (inactive); in [7], -0.305 (inactive). Further, the z-score is -0.343 (inactive) in assay [8]; 0.0987 in assay [9]; 0.834 in [13]; -5.63 (inactive) in assay [14]; -0.429 (inactive) in assay [15]; -0.442 (inactive) in assay [16]. Further, the composite z-score in [4] was -7.5 (inactive); in [10] it was -0.121; in assay [11], 1.02 (inactive); in assay [12], 0.447.
For `C=C[C@H](C)[C@H](OC(=O)Nc1ccc(SC)cc1)c1ccc(OCCO)cc1`, the z-score was -0.551 in [1]; -2.49 (inactive) in [2]; -0.547 (inactive) in [3]; 1.15 (inactive) in [5]; 0.116 (inactive) in assay [6]; -0.576 (inactive) in assay [7]. Besides, the z-score in [8] was -0.435 (inactive); in assay [9], -0.274; in [13], -0.563; in assay [14] it was -5.1 (inactive); in [15] it was -1.34 (inactive); in assay [16], -0.511 (inactive). Besides, the composite z-score in assay [4] was -0.985 (inactive); in assay [10] it was 0.133; in assay [11] it was 2.81 (inactive); in [12], 0.232.
`COc1ccc([Si](C)(C)[C@H]2[C@H](CC(=O)N3Cc4ccccc4C[C@H]3CO)O[C@@]3(C(=O)N(Cc4ccc(N5CCOC5=O)cc4)c4ccccc43)[C@@H]2C)cc1`: the z-score in assay [1] is -0.418; in assay [2], -0.895 (inactive); in assay [3], -3.41 (inactive); in assay [5], 0.732 (inactive); in assay [6], 0.543 (inactive); in assay [7], 0.166 (inactive). Besides, the z-score in assay [8] was -0.207 (inactive); in [9], -2.27; in [13], -0.847; in [14], -3.92 (inactive); in assay [15], -0.719 (inactive); in assay [16], -0.869 (inactive). Besides, the composite z-score in assay [4] is -1.03 (inactive); in assay [10], -0.105; in assay [11], 1.61 (inactive); in [12], 0.742.
With `CCCC#C[Si](O[C@H](CC)c1cn([C@H](C)c2ccccc2)nn1)(C(C)C)C(C)C`, the z-score in assay [1] was 0.186; in assay [2] it was -12.9 (active); in [3], -0.098 (inactive); in assay [5] it was -0.677 (inactive); in [6] it was 0.75 (inactive); in assay [7], 1.4 (inactive). The z-score was 1.06 (inactive) in assay [8]; 1.29 in [9]; -0.285 in [13]; -0.652 (inactive) in [14]; -0.673 (inactive) in assay [15]; -0.399 (inactive) in assay [16]. Further, the composite z-score in assay [4] is 0.738 (inactive); in assay [10] it was 0.274; in assay [11] it was 0.062 (inactive); in [12] it was 0.78.
In the case of `CC(C)C(O)C1C=CC2C(=O)N(c3ccccc3)C(=O)C2N1Nc1ccccc1` (stereo not given), the z-score in assay [1] was -0.196; in assay [2], -2.05 (inactive); in assay [3] it was -0.302 (inactive); in assay [5], 0.835 (inactive); in assay [6], 0.334 (inactive); in assay [7], 0.562 (inactive). The z-score was 0.376 (inactive) in [8]; -0.825 in [9]; -0.752 in assay [13]; -4.18 (inactive) in [14]; 0.436 (inactive) in assay [15]; 0.581 (inactive) in assay [16]. Also, the composite z-score was -0.85 (inactive) in assay [4], 0.123 in assay [10], 1.33 (inactive) in assay [11] and 0.852 in [12].
As to `C[C@@H]1NC(=O)[C@@H](Cc2ccccc2)NC(=O)[C@@]23C(=O)N[C@@H](Cc4ccccc4)C2[C@H](C)[C@@]2(C)O[C@H]2C3/C=C/C/C=C\CNC1=O` (stereo not given in full), the z-score in [1] was -1.2; in [2] it was 0.318 (inactive); in assay [3] it was 0.0992 (inactive); in [5], 0.413 (inactive); in assay [6] it was 0.652 (inactive); in assay [7] it was -0.811 (inactive). For the same compound, the z-score was -0.863 (inactive) in assay [8]; 0.329 in [9]; -0.132 in assay [13]; -6.78 (inactive) in [14]; -0.115 (inactive) in [15]; -0.328 (inactive) in [16]. Also, the composite z-score was 0.0303 (inactive) in assay [4], -0.0138 in assay [10], -0.274 (inactive) in assay [11] and 0.711 in assay [12].
For `CCOC(=O)C[C@H]1[C@H](OC(=O)c2cc3ccccc3oc2=O)[C@@H](NC(=O)c2ccccc2)c2cc(OCCCO)ccc2N1C(=O)c1ccccc1`, the z-score was -1.3 in assay [1]; -1.89 (inactive) in [2]; 0.741 (inactive) in [3]; -1.02 (inactive) in [5]; -0.0038 (inactive) in assay [6]; -0.397 (inactive) in [7]. Also, the z-score in assay [8] is -0.869 (inactive); in assay [9], -0.171; in [13] it was -1.66; in assay [14], -1.56 (inactive); in assay [15] it was 0.171 (inactive); in assay [16], -0.0272 (inactive). Also, the composite z-score in assay [4] is -3.31 (inactive); in [10] it was -0.0559; in assay [11], -0.0879 (inactive); in assay [12], 0.283.
In the case of `COc1ccccc1CN1C(=O)c2ccccc2[C@](Cc2ccccc2I)(C(=O)O)[C@@H]1c1ccc(CO)cc1`, the z-score is -0.569 in assay [1]; -1.49 (inactive) in assay [2]; -0.0504 (inactive) in assay [3]; 0.416 (inactive) in [5]; 0.0183 (inactive) in assay [6]; 0.706 (inactive) in assay [7]. Also, the z-score in assay [8] was 0.602 (inactive); in [9] it was 0.437; in assay [13], -0.0897; in assay [14] it was -5.51 (inactive); in assay [15], -0.138 (inactive); in assay [16], 0.142 (inactive). Besides, the composite z-score is -0.0436 (inactive) in [4], 0.133 in [10], 0.382 (inactive) in assay [11] and 0.798 in [12].
